According to PubChem BioAssay (NCI):
About 83,000 compounds went through this panel and 20% of them were active in at least one assay; those are over-represented in the sample as a whole.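 Negative percent growth values reflect cell death: -40 means 40% of the cells present at the start died, and -100 means all died.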 Activity calls are given as the source filed them.

test system: TK-10 renal; assay: NCI-60 one-dose screen, 48 h (100 = growth as untreated, 0 = no growth, -100 = all killed); conditions: 10 µM unless noted
Protocol: Growth inhibition of the TK-10 human tumor cell line is measured as a screen for anti-cancer activity. Cells are grown in 96 well plates and exposed to the test compound for 48 hours. Compounds are tested at a single concentration, which is 10^-5 M for most compounds. The reported endpoint is percent growth (GI% or GIPRCNT), where numbers from 0 - 100% represent growth inhibition, and numbers from -100% - 0 represent cell death. For example, a value of 40 represents 60% growth inhibition. A value of 0 means no net growth occurred over the course of the experiment. A value of -40 indicates 40% of cells at the beginning of the experiment died by the end of the experiment. A value of -100 means all cells are dead at the end of the experiment.
NCI-60 Human Tumor Cell Lines Screen was performed using the standard one-dose NCI protocol, which is described in more detail at https://dtp.cancer.gov/discovery_development/nci-60/default.htm.
Compounds with GIPRCNT values below 10 were considered active. Activity score was based on GIPRCNT using the following formula: […]
Score is 0 for GIPRCNT values of 100 or above, 50 for GIPRCNT values of 0, and 100 for GIPRCNT values of -100.

Structure (SMILES)	growth
Cc1ccc(-c2nc(SCC(=O)Nc3nc(-c4ccc(Cl)cc4)cs3)[nH]c(=O)c2C#N)cc1	103% (inactive)
c1ccc(-c2nc3nonc3nc2-c2ccccc2)cc1	81.4% (inactive)
O=C(Nc1ccc(Cl)cc1F)c1cc(Cl)ccc1O	15.6% (inactive)
C=C(C)[C@@H]1CC[C@]2(N=C=O)CC[C@]3(C)[C@H](CC[C@@H]4[C@@]5(C)Cc6c([nH]c7ccccc67)C(C)(C)[C@@H]5CC[C@]43C)[C@@H]12	21.1% (inactive)
COc1ccc(N2C(=O)C(Oc3ccccc3)C2c2ccc(C)cc2)cc1 (stereo not given)	126% (inactive)
C=CCc1cc(C)ccc1NC(C(=O)NCC(=O)OC)c1ccccc1 (stereo not given)	106% (inactive)
BrCCCc1n(Cc2ccc3ccccc3c2)c2ccccc2[n+]1Cc1ccc2ccccc2c1	-85.7% (active)
COc1cccc2nc3n(c12)C(c1c(F)cccc1F)SC3 (stereo not given)	115% (inactive)
Cc1cccc2c1S/C(=C/c1ccc([N+](=O)[O-])cc1)C2=O	166% (inactive)
CCN(CC)c1ccc(C2=NN(C(C)=O)C(c3cc(OC)c(OC)c(OC)c3)C2)cc1 (stereo not given)	39.9% (inactive)
Cc1ccc2sc3c(NCCCN)nc4ccccc4c3c(=O)c2c1	85.2% (inactive)
CCCCCCn1c(-c2ccc(C(=O)O/N=C(\N)c3ccc(OC)cc3)cc2)nc(-c2ccccc2)c1-c1ccccc1	-73.6% (active)
COc1cc(CCCO)c(OC)c(OC)c1OC	109% (inactive)
CN(C)CCCNc1nc2ccccc2c2c(=O)c3cc(F)ccc3sc12	59.7% (inactive)
CC(=O)OC[C@H]1OC(Sc2sc(C(=O)c3ccc(Br)cc3)c(N)c2-c2nc3ccccc3s2)[C@H](OC(C)=O)[C@@H](OC(C)=O)[C@H]1OC(C)=O (stereo not given in full)	128% (inactive)
CCOC(=O)CC1C(COC(=O)NC)OC(n2cnc3c(NC(=O)Nc4ccccc4)ncnc32)C1O[Si](C)(C)C(C)(C)C (stereo not given)	87.7% (inactive)
O=c1c2cc(F)cc(Cl)c2sc2c(NCCCNCCO)nc3ccccc3c12	100% (inactive)
O=c1c2cc(F)ccc2sc2c(NCCCNCCO)nc3ccc(F)cc3c12	67.5% (inactive)
CSc1ccc2c(c1)c(CCN)c(C)n2Cc1ccc(Cl)c(Cl)c1	-80.4% (active)
CCCCNC(=O)Oc1ccc(/C(=C(\C)c2ccc(Cl)cc2)c2ccc(OCCN(CC)CC)cc2)cc1	88.6% (inactive)

Structure (SMILES)	growth
Cc1nc2ccccc2c(/C=C/c2ccc(Cl)cc2)c1C(=O)/C=C/c1ccc(C(F)(F)F)cc1	-82.8% (active)
CCn1cnc2c1c(=O)[nH]c(=O)n2CC1CCC(CNS(=O)(=O)c2ccc(OC3CCOCC3)c(F)c2)CC1 (stereo not given)	33.7% (inactive)
Cc1cc2[nH]c(=O)c3c4ncccc4cn3c2cc1C	18.1% (inactive)
CCc1ccc2nc(NC(=O)Cc3csc(NC(=O)c4ccco4)n3)sc2c1	82% (inactive)
CCN1C(=O)N(CC)C2Nn3c(s/c(=C\c4ccc([N+](=O)[O-])cc4)c3=O)=NC21 (stereo not given)	69.9% (inactive)
Cc1ccc(C2CC(c3ccc(Nc4ccnc5cc(Cl)ccc45)cc3)=NN2C=O)cc1 (stereo not given)	83.2% (inactive)
COc1ccc2nc(NCCCNCCO)c3sc4ccc(F)cc4c(=O)c3c2c1	69.3% (inactive)
O=c1ccc(N=Nc2ccc([N+](=O)[O-])cc2)ccc1O	47.9% (inactive)
Nc1ccc(Sc2ccc([N+](=O)[O-])c3nonc23)cc1	111% (inactive)
OC(c1ccccc1)C(NC(Cc1ccccc1)c1ccccc1)c1ccccc1 (stereo not given)	92.2% (inactive)
O=C(S)CNC(=O)c1ccccc1	91.6% (inactive)
COc1ccc2c(c1)C(C)Cc1c(ncnc1-n1c(C)nc3ccccc31)N2C (stereo not given)	57% (inactive)
CC/C=C\C[C@@H](O)C/C=C1/C(=O)C=C[C@H]1C/C=C\CCCC(=O)OC	31.1% (inactive)
O=C1/C(=C/c2ccc(F)cc2)Sc2c(Br)cccc21	111% (inactive)
Cc1ccc(C(=O)NN2C(=O)CSC2c2ccc(Cl)cc2)cn1 (stereo not given)	128% (inactive)
O=C(/C=C/c1sc(Cl)nc1Cl)c1ccc(Br)cc1	92.3% (inactive)
C#Cc1cccc(NC(=O)c2ccc(NC(=O)C=C)cc2)c1	69.9% [8.25 µM] (inactive)
Cc1ccc(-c2nc(N3CCN(C(=O)c4ccc(OC(F)(F)F)cc4)CC3)c3ccccc3n2)cc1	90.6% (inactive)
COc1cc(C2CC(c3cccc(Br)c3)=NN2C(C)=O)cc(OC)c1OC (stereo not given)	48.4% (inactive)
c1cc(NCCc2ccncc2)nc(-n2cnc3ccccc32)c1	86.9% (inactive)
